Measurements reported in ChEMBL document CHEMBL2218924, “A broad activity screen in support of a chemogenomic map for kinase signalling research and drug discovery” (Biochem J, 2013).

Tests used:
[1] = biological target: T1, Mitogen-activated protein kinase kinase kinase 5 (Homo sapiens) (UniProt Q99683); conditions: at 10 µM
T1 sequence (whole entry): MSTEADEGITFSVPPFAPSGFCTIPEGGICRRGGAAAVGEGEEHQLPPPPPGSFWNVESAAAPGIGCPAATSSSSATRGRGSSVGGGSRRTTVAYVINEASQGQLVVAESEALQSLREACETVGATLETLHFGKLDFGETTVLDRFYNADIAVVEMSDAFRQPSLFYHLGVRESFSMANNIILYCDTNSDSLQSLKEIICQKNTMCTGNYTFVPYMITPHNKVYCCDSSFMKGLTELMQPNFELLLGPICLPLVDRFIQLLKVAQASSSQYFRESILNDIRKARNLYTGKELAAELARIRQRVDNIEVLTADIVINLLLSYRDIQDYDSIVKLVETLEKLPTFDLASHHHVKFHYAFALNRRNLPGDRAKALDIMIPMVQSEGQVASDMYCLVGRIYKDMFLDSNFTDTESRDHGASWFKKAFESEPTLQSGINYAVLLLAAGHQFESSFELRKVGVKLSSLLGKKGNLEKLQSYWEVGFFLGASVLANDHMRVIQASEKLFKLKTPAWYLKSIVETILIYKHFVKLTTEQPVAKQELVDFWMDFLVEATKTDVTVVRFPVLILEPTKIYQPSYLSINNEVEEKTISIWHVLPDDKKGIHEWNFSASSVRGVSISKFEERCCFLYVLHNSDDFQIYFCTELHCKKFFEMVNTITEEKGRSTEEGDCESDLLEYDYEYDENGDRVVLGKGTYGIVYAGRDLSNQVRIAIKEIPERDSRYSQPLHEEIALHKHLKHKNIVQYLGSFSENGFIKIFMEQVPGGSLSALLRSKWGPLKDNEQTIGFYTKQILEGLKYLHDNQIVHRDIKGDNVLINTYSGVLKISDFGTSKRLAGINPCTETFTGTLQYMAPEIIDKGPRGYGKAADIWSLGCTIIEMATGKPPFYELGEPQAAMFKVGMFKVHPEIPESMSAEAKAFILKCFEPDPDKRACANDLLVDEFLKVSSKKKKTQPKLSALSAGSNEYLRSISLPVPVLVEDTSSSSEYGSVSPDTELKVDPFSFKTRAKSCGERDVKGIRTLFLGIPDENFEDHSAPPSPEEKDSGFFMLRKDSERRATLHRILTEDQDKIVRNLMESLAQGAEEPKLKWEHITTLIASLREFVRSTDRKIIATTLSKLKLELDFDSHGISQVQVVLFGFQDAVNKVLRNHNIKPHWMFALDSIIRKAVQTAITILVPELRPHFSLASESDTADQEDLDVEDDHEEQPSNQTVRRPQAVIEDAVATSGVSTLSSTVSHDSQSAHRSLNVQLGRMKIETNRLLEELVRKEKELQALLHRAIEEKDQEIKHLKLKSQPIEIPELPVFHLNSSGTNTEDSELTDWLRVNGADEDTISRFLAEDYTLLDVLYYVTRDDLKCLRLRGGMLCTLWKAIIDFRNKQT

[2] = biological target: Tyrosine-protein kinase ABL1 (Homo sapiens) (UniProt P00519); conditions: at 1 µM
[3] = biological target: Tyrosine-protein kinase ABL2 (Homo sapiens) (UniProt P42684); conditions: at 1 µM
[4] = biological target: Tyrosine-protein kinase ABL2 (Homo sapiens) (UniProt P42684); conditions: at 10 µM
[5] = biological target: T2, Aurora kinase A (Homo sapiens) (UniProt O14965); conditions: at 10 µM
T2 sequence (whole entry): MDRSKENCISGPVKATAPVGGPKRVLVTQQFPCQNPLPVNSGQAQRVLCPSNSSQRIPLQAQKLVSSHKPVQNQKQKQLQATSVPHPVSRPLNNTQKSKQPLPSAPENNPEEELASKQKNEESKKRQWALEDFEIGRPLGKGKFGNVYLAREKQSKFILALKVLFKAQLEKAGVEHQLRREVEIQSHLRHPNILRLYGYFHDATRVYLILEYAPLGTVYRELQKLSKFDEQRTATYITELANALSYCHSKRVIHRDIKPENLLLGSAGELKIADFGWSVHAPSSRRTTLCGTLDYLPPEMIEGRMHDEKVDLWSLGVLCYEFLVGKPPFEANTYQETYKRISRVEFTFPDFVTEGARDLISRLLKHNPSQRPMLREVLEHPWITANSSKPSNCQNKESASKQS

[6] = biological target: Aurora kinase B (Homo sapiens) (UniProt Q96GD4); conditions: at 1 µM
[7] = biological target: Aurora kinase B (Homo sapiens) (UniProt Q96GD4); conditions: at 10 µM
[8] = biological target: Protein-tyrosine kinase 6 (Homo sapiens) (UniProt Q13882); conditions: at 1 µM
[9] = biological target: Protein-tyrosine kinase 6 (Homo sapiens) (UniProt Q13882); conditions: at 10 µM
[10] = biological target: Tyrosine-protein kinase Blk (Homo sapiens) (UniProt P51451); conditions: at 1 µM
[11] = biological target: Tyrosine-protein kinase Blk (Homo sapiens) (UniProt P51451); conditions: at 10 µM
[12] = biological target: Tyrosine-protein kinase ABL1 (Homo sapiens) (UniProt P00519); conditions: at 10 µM
[13] = biological target: T2, Aurora kinase A (Homo sapiens); conditions: at 1 µM
[14] = biological target: T3, Aurora kinase C (Homo sapiens) (UniProt Q9UQB9); conditions: at 1 µM
T3 sequence (whole entry): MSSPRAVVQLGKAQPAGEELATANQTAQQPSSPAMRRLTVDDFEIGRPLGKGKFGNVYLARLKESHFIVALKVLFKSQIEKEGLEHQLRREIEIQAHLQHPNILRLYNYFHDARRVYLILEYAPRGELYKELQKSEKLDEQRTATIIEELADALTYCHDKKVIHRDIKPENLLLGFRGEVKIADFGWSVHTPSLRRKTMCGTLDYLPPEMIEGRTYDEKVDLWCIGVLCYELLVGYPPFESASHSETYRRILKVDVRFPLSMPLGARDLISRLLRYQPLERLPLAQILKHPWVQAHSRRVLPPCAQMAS

[15] = biological target: T3, Aurora kinase C (Homo sapiens); conditions: at 10 µM
[16] = biological target: Tyrosine-protein kinase receptor UFO (Homo sapiens) (UniProt P30530); conditions: at 1 µM
[17] = biological target: Tyrosine-protein kinase receptor UFO (Homo sapiens) (UniProt P30530); conditions: at 10 µM
[18] = biological target: Tyrosine-protein kinase BTK (Homo sapiens) (UniProt Q06187); conditions: at 1 µM
[19] = biological target: Tyrosine-protein kinase BTK (Homo sapiens) (UniProt Q06187); conditions: at 10 µM

Sequence of Tyrosine-protein kinase receptor UFO (Homo sapiens) (P30530 whole entry): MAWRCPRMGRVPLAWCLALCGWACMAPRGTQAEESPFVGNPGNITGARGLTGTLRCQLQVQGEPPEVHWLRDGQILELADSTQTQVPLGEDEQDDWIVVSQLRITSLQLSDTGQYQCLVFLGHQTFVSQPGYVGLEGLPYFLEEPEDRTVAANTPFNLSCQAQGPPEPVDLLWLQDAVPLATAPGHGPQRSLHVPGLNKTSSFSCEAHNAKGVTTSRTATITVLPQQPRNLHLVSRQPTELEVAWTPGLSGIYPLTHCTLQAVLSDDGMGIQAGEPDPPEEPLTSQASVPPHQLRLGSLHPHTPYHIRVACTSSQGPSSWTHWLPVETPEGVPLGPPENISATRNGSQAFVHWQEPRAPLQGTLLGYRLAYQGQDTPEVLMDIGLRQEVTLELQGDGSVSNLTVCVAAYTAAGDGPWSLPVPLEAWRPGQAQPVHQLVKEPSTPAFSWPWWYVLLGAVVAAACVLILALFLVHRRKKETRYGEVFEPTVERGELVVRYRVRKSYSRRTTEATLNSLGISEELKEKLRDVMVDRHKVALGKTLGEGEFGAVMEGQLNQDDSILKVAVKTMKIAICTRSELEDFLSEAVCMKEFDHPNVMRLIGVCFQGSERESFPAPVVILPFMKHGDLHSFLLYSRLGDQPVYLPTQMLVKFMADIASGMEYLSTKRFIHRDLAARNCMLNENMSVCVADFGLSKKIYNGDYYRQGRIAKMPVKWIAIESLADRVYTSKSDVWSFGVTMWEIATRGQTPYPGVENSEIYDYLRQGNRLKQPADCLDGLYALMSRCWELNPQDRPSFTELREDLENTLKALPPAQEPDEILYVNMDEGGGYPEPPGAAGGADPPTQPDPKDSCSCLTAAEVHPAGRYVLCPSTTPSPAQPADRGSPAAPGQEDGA
Sequence of Tyrosine-protein kinase BTK (Homo sapiens) (Q06187 whole entry): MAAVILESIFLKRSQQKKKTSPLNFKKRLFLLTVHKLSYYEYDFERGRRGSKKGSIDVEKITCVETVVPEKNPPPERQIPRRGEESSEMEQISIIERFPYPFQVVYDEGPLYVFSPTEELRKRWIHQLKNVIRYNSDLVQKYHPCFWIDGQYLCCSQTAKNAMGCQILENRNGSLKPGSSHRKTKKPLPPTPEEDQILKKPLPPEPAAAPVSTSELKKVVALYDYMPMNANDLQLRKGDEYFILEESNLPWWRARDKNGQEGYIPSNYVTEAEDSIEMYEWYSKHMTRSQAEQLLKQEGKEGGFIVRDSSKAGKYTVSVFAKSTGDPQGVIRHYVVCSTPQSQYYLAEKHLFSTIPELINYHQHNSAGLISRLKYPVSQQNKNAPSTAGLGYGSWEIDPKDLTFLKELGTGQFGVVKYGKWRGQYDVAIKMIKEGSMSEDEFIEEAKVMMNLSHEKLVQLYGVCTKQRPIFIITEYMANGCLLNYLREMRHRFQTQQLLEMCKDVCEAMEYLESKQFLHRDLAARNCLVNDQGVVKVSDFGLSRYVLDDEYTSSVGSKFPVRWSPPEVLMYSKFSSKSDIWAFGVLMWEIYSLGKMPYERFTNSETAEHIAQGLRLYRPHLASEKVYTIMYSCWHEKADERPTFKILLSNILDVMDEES
Sequence of Tyrosine-protein kinase ABL2 (Homo sapiens) (P42684 whole entry): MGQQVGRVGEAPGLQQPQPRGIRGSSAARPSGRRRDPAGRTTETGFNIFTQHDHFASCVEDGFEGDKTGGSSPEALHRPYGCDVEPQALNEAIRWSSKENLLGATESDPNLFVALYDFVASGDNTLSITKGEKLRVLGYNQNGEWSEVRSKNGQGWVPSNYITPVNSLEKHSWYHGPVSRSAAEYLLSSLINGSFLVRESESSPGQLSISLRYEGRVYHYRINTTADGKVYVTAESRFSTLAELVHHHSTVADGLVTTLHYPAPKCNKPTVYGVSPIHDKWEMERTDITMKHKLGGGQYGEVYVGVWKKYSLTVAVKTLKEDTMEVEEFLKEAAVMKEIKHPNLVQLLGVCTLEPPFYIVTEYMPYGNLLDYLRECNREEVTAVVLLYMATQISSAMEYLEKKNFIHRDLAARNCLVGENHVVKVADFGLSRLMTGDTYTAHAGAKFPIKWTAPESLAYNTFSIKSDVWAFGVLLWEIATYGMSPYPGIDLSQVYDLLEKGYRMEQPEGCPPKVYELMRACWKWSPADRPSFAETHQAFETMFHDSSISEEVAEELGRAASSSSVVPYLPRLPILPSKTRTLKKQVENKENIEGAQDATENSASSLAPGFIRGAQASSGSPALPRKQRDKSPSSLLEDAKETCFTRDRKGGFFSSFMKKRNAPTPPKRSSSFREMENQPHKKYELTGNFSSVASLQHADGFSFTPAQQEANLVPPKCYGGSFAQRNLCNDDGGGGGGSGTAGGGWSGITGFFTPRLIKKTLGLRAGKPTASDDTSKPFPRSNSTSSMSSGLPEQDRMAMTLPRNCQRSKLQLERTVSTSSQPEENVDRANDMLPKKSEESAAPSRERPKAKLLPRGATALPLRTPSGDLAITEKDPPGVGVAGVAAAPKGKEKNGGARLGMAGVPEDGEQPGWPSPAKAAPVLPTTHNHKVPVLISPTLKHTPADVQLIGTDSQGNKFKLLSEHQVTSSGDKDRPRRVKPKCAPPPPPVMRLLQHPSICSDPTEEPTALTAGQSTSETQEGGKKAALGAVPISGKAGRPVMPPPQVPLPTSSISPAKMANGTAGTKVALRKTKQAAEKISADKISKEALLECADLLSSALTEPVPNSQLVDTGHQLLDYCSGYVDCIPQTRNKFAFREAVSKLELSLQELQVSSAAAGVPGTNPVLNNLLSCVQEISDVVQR
Sequence of Tyrosine-protein kinase ABL1 (Homo sapiens) (P00519 whole entry): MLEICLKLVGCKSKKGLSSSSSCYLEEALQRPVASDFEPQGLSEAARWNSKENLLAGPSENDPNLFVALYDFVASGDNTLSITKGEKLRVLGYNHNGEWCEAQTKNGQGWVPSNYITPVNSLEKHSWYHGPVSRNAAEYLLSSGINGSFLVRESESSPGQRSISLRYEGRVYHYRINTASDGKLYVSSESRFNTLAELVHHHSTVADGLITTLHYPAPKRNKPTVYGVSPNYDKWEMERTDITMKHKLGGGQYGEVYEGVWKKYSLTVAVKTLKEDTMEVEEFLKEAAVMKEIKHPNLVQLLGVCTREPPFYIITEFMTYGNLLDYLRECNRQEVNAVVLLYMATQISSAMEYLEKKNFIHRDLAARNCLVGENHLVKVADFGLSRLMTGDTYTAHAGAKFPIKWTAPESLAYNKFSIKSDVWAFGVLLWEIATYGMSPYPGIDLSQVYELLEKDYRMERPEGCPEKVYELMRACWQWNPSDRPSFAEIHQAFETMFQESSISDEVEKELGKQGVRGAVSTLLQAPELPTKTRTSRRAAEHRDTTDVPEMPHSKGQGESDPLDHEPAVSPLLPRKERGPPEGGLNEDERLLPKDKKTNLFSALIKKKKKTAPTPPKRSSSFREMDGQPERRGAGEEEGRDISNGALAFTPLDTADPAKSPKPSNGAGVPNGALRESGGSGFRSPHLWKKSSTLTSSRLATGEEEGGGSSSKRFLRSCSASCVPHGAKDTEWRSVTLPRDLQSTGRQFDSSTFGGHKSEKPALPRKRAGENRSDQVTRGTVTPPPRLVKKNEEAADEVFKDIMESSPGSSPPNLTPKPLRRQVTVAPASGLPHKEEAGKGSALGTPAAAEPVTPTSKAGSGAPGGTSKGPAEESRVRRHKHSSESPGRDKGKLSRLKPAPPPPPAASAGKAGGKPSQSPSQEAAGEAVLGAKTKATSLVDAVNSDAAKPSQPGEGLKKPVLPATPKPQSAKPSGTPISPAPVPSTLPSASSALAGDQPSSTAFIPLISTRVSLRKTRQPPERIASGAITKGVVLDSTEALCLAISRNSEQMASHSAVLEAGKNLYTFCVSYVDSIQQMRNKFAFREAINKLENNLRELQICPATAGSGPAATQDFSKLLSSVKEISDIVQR
Sequence of Protein-tyrosine kinase 6 (Homo sapiens) (Q13882 whole entry, looked up): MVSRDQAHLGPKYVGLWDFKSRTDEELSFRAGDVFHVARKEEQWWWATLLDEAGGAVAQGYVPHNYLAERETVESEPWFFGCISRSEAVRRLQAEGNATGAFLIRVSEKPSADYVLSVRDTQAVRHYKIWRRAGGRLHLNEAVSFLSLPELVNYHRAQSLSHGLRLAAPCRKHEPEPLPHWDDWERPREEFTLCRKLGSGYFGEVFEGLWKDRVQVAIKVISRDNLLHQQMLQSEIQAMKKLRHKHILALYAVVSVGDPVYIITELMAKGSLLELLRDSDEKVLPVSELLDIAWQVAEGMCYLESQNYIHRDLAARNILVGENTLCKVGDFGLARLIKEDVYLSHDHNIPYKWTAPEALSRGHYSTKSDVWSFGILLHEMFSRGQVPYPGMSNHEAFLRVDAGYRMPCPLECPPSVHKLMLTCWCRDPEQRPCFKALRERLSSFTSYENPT
Sequence of Aurora kinase B (Homo sapiens) (Q96GD4 whole entry): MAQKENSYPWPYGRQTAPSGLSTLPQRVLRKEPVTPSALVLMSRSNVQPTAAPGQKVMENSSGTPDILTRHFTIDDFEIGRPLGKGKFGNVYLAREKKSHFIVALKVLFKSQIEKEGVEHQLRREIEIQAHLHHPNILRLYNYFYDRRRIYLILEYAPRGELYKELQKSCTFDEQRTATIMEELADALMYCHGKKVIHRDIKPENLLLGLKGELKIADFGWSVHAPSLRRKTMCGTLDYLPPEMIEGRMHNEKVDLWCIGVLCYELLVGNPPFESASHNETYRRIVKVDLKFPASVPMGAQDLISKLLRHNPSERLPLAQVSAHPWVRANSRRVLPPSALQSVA

Compound `O=C1Cc2c([nH]c3ccc([N+](=O)[O-])cc23)-c2ccccc2N1` has a residual activity [1] of 105%, a residual activity [2] of 47% and a residual activity [3] of 81%. The residual activity [4] was 76%, the residual activity [5] was 105% and the residual activity [6] was 48%. It also gave a residual activity [7] of 22%, a residual activity [8] of 111% and a residual activity [9] of 107%. For the same compound, the residual activity [10] was 29% and the residual activity [11] was 33%.
`CC(C)[C@H](CO)Nc1nc(Nc2cc(N)cc(Cl)c2)c2ncn(C(C)C)c2n1` gave a residual activity [2] of 75%, a residual activity [12] of 15% and a residual activity [3] of 62%. For the same compound, the residual activity [4] was 8%, the residual activity [13] was 70% and the residual activity [5] was 47%. It also gave a residual activity [6] of 14%, a residual activity [7] of 2% and a residual activity [14] of 91%. For the same compound, the residual activity [15] was 52%, the residual activity [16] was 80% and the residual activity [17] was 20%. The residual activity [8] was 96%, the residual activity [9] was 83% and the residual activity [18] was 48%. The residual activity [19] was 5%.
`Oc1cccc(-c2nc(N3CCOCC3)c3oc4ncccc4c3n2)c1` showed a residual activity [7] of 92% and a residual activity [17] of 86%.
`CSc1nc(-c2ccc(F)cc2)c(-c2ccnc(NC(C)c3ccccc3)c2)[nH]1` (stereo not given) was tested, and the residual activity [1] was 86%, the residual activity [6] was 46% and the residual activity [7] was 13%. The residual activity [16] was 101%, the residual activity [17] was 85% and the residual activity [9] was 89%. It also gave a residual activity [18] of 90%, a residual activity [19] of 91% and a residual activity [10] of 98%. It also gave a residual activity [11] of 63%.
Compound `O=c1cc(N2CCOCC2)oc2c(-c3ccccc3)cccc12` has a residual activity [8] of 101% and a residual activity [9] of 101%.
For `Fc1ccc(-c2nc3n(c2-c2ccncc2)CCS3)cc1`, the residual activity [1] was 83%, the residual activity [3] was 96% and the residual activity [4] was 77%. It also gave a residual activity [14] of 98%, a residual activity [15] of 95% and a residual activity [18] of 100%. For the same compound, the residual activity [19] was 98%.
With `COc1ccc(COc2ccc(Cc3cnc(N)nc3N)cc2OC)cc1` the residual activity [12] was 117%, the residual activity [13] was 108% and the residual activity [5] was 111%. It also gave a residual activity [6] of 110%, a residual activity [7] of 76% and a residual activity [16] of 80%. The residual activity [17] was 74% and the residual activity [11] was 98%.
`CCOc1nc(NC(=O)Cc2cc(OC)ccc2OC)cc(N)c1C#N` gave a residual activity [14] of 78%, a residual activity [8] of 60% and a residual activity [9] of 50%. The residual activity [18] was 81% and the residual activity [19] was 78%.
Work on `N#C/C(=C\c1ccc(O)c(O)c1)C(=O)NCc1ccccc1` yielded a residual activity [17] of 77% and a residual activity [10] of 104%.
For `CCOC(=O)c1c(C)[nH]c(/C=C2\C(=O)Nc3ccccc32)c1C`, the residual activity [6] was 74%, the residual activity [7] was 61% and the residual activity [16] was 84%. For the same compound, the residual activity [17] was 81%, the residual activity [10] was 89% and the residual activity [11] was 57%.
For `O=c1c(-c2ccc(F)cc2)c(-c2ccncc2)[nH]n1-c1ccc(Cl)cc1`, the residual activity [1] was 119%, the residual activity [12] was 68% and the residual activity [4] was 53%. The residual activity [8] was 59%, the residual activity [9] was 7% and the residual activity [10] was 101%. It also gave a residual activity [11] of 74%.
Work on `CCCC(=O)Oc1ccc2[nH]c(C(=O)c3cc4ccccc4[nH]3)cc2c1` yielded a residual activity [2] of 102%, a residual activity [12] of 96% and a residual activity [13] of 71%. For the same compound, the residual activity [6] was 124%, the residual activity [7] was 47% and the residual activity [14] was 104%. It also gave a residual activity [15] of 84%, a residual activity [16] of 81% and a residual activity [17] of 80%. The residual activity [8] was 101%, the residual activity [9] was 107% and the residual activity [18] was 94%. For the same compound, the residual activity [10] was 70% and the residual activity [11] was 64%.
